From PubChem BioAssay (Tox21)
Results filed as inconclusive are left out. Activity calls are given as the source filed them. Unless noted, calls follow the shape of the dose curve; as a rule, active = well fitted curve in the direction sought with a large enough effect in the repeat runs; inconclusive = weak or mixed curves; inactive = no such curve, though single readings can be large; an effect the other way counts as inactive or inconclusive.

What was measured:
[1] = qHTS assay for small molecule agonists of the p53 signaling pathway (AID 651631; calls by dose curve; also: nearly all actives have a fitted effect of over 15% in size)
Outline: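 Fluorescence intensity from cleaved LiveBLAzer B/G substrate (2 h, room temperature) served as the signal. Beforehand, HCT-116 reporter cells bearing p53 response elements were treated 16 h at 37 °C with DMSO-dissolved compounds.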

[2] = qHTS assay for small molecules that induce genotoxicity in human embryonic kidney cells expressing luciferase-tagged ATAD5 (AID 651632); also: nearly all actives have a fitted effect of over 15% in size
Outline: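 Concentration-response screen for ATAD5 upregulation in HEK293T luciferase reporter cells; 16 hr treatment at 37C, then luminescence after 30 min with Amplite at room temperature.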

[3] = qHTS assay for small molecule agonists of the p53 signaling pathway - cell viability (AID 651633; calls by dose curve;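 also: p53RE-bla HCT reporter cells with a stable beta-lactamase p53 reporter; series mostly up to about 83 µM; nearly all actives have a fitted effect of over 30% in size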)
Outline: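 Viability counter-read: CellTiter-Glo luminescence (30 min, room temperature) in the same p53RE-bla plates. These plates had been exposed to compounds for 16 h at 37 C.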

[4] = qHTS assay for small molecules that induce genotoxicity in human embryonic kidney cells expressing luciferase-tagged ATAD5 - cell viability (AID 651634; calls by dose curve; also: nearly all actives have a fitted effect of over 25% in size)
Outline: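 15.5 hr compound or vehicle exposure of HEK293T cells expressing luciferase-tagged ATAD5 at 37C; live-cell protease activity is read by fluorescence after 30 min of CellTiter-Fluor.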

[5] = qHTS assay for small molecule disruptors of the mitochondrial membrane potential - cell viability (AID 720634; calls by dose curve;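 also: human HepG2 liver cancer cells; series mostly up to about 83 µM; nearly all actives have a fitted effect of over 20% in size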)
Outline: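 In this qHTS format, HepG2 cells plated overnight were pinned with compound, incubated 1 hr, and assayed for ATP luminescence with CellTiter-Glo after m-MPI dye addition.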

[6] = qHTS assay for small molecule disruptors of the mitochondrial membrane potential (AID 720635)
Outline: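 Mitochondrial membrane potential tracked with Mito-MPS dye, red aggregates (ex 540/em 590 nm) against green monomers (ex 490/em 535 nm). Compound treatment 1 hr at 37C, dye 30 min in HepG2.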

[7] = qHTS assay to test for compound auto fluorescence at 590 nm (red) in HepG2 cells (AID 720674)
Outline: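 We screened compounds on adherent HepG2 cells, incubating them for an hour at 37 C in 5% CO2 before reading emission at 590 nm under 540 nm excitation; values reflect equivalence to Rose Bengal sodium fluorescence.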

[8] = qHTS assay to test for compound auto fluorescence at 535 nm (green) in HepG2 cells (AID 720675)
[9] = qHTS assay to test for compound auto fluorescence at 590 nm (red) in HEK293 cells (AID 720679)
Outline: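 Red autofluorescence, HEK293 cells: 2,000 cells/well; attach 4-5 hr 37C; add 23 nL cpd or DMSO; incubate o/n 37C 5% CO2; read Ex540/Em590; Rose Bengal sodium reference.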

[10] = qHTS assay to test for compound auto fluorescence at 535 nm (green) in HEK293 cells (AID 720680)
[11] = qHTS assay to test for compound auto fluorescence at 460 nm (blue) in HEK293 cell free culture (AID 720681)
Outline: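 Blue fluorescence (Ex 405/Em 460 nm, triamterene-equivalent) was read immediately after pin transfer of compound or DMSO into medium (DMEM, 10% FBS) without cells.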

[12] = qHTS assay to test for compound auto fluorescence at 535 nm (green) in HEK293 cell free culture (AID 720682)
Outline: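 Intrinsic compound fluorescence is measured in culture medium containing 10% FBS, with excitation at 485 nm and detection at 535 nm, referenced to fluorescein.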

[13] = qHTS assay to test for compound auto fluorescence at 590 nm (red) in HEK293 cell free culture (AID 720683)
Outline: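 Red-channel autofluorescence of compounds in culture medium (DMEM, 10% FBS), no cells, measured at 540/590 nm. Rose Bengal sodium is the reference fluorophore for equivalence.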

[14] = qHTS assay to test for compound auto fluorescence at 590 nm (red) in HepG2 cell free culture (AID 720684)
Outline: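 Cell-free; medium MEM + 10% FBS; compound or DMSO added by pintool; read Ex 540/Em 590 nm; Rose Bengal sodium as red reference fluorophore.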

[15] = qHTS assay to test for compound auto fluorescence at 460 nm (blue) in HepG2 cell free culture (AID 720685)
Outline: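 Cell-free plates of MEM plus 10% FBS received 23 nL compound or DMSO vehicle; blue-channel (405/460 nm) intensity scored against triamterene as reference fluorophore.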

[16] = qHTS assay to test for compound auto fluorescence at 535 nm (green) in HepG2 cell free culture (AID 720686)
[17] = qHTS assay to test for compound auto fluorescence at 460 nm (blue) in HepG2 cells (AID 720687)
Outline: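 Blue-channel autofluorescence (Ex/Em 405/460 nm, triamterene-equivalent) was measured after 1 hr compound exposure at 37 C, 5% CO2. Cells were HepG2, plated overnight at 37 C in MEM plus 10% FBS.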

[18] = qHTS assay to test for compound auto fluorescence at 460 nm (blue) in HEK293 cells (AID 720678)
Outline: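 Intrinsic compound fluorescence is recorded in live HEK293 cultures after overnight incubation at 37C, 5% CO2, using excitation 405 nm and emission 460 nm. Values are referenced to triamterene.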

[19] = target: Glucocorticoid receptor (Homo sapiens) (UniProt P04150); assay: qHTS assay to identify small molecule agonists of the glucocorticoid receptor (GR) signaling pathway (AID 720691; active = well fitted activation curve with a large enough effect in the signal ratio in the repeat runs, not every such curve was filed as active; the % refers to the signal ratio)
Outline: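 Measures GR pathway activation through a GRE-beta-lactamase reporter stably integrated in HeLa cells, with 18 h compound treatment at 37 C and fluorescence detection using a FRET substrate.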

[20] = target: Glucocorticoid receptor (Homo sapiens) (UniProt P04150); assay: qHTS assay to identify small molecule antagonists of the glucocorticoid receptor (GR) signaling pathway (AID 720692; active = well fitted inhibition curve with a large enough effect in the signal ratio in the repeat runs, not every such curve was filed as active; the % refers to the signal ratio)
Outline: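 Tox21 10K library screened in concentration-response for blockade of dexamethasone (5 nM final)-induced GRE-bla reporter activity in HeLa cells; 18 h treatment, fluorescence read.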

Measured: Potency

Sequence of Glucocorticoid receptor (Homo sapiens) (P04150 whole entry, looked up): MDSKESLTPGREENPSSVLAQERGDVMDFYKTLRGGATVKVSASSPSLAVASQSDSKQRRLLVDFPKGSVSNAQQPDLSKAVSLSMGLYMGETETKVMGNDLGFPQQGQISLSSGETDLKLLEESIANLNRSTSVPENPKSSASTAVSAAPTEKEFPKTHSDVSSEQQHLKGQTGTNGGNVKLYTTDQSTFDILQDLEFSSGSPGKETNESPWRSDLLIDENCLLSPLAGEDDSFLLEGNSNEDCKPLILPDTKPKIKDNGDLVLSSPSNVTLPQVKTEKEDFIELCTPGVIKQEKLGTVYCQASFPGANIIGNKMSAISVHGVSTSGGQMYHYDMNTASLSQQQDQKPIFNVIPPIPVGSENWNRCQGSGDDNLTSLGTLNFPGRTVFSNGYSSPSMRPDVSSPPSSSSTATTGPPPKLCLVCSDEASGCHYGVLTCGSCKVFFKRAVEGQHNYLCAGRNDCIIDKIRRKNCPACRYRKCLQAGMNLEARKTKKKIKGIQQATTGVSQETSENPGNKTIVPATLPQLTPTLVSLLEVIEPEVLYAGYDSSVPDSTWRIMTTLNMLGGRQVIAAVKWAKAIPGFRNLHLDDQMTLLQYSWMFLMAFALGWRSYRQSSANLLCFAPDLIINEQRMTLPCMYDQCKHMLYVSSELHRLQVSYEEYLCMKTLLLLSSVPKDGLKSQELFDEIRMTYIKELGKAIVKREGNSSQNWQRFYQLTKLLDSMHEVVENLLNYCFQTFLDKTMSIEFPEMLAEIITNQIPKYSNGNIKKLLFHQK

OCCSCSCCO
not listed: [18] | [19] | [20]
inactive: all other assays above

CN1C[C@@H](NS(=O)(=O)N(C)C)C[C@@H]2c3cccc4c3c(cn4C)C[C@H]21
inactive: all assays above

[As]#[In]
not listed: [9]
inactive: all other assays above

O=P(O)(Oc1ccccc1)Oc1ccccc1
inactive: all assays above

CCC(C)n1c(=O)[nH]c(C)c(Br)c1=O (stereo unspecified)
not listed: [6] | [19] | [20]
inactive: all other assays above

CC(C=O)Cc1ccc2c(c1)OCO2 (stereo unspecified)
not listed: [6] | [20]
inactive: all other assays above

O=S(=O)(O)C(F)(F)C(F)(F)C(F)(F)C(F)(F)C(F)(F)C(F)(F)F
not listed: [6] | [12]
inactive: all other assays above

Clc1cccc(N2CCNCC2)c1
not listed: [6] | [12]
inactive: all other assays above

COc1cc2c(cc1OC)[C@@]13CCN4CC5=CCO[C@H]6CC(=O)N2[C@H]1[C@H]6[C@H]5C[C@H]43
not listed: [6] | [19] | [20]
inactive: all other assays above

ClC(Cl)C(Cl)Cl
not listed: [6] | [15]
inactive: all other assays above

CC(C1CC1)C(O)(Cn1cncn1)c1ccc(Cl)cc1 (stereo unspecified)
not listed: [6] | [9] | [19] | [20]
inactive: all other assays above

CC(=O)CCc1ccc2c(c1)OCO2
not listed: [12] | [18] | [20]
inactive: all other assays above

CC(N)=S
not listed: [9] | [18] | [19] | [20]
inactive: all other assays above

CN1CCC(O)(c2ccc(F)cc2)C(C(=O)c2ccc(F)cc2)C1 (stereo unspecified)
not listed: [6] | [12] | [15] | [20]
inactive: all other assays above

C#C[C@]1(O)C=C[C@H]2[C@@H]3CCC4=CC(=O)CC[C@@H]4[C@H]3CC[C@@]21CC
not listed: [6] | [20]
inactive: all other assays above

CC1CCC(=O)O1 (stereo unspecified)
not listed: [9] | [15] | [17] | [18]
inactive: all other assays above

ClCCOCOCCCl
not listed: [9] | [12] | [18]
inactive: all other assays above

O=C(CCN1CC1)OCC(CO)(COC(=O)CCN1CC1)COC(=O)CCN1CC1
not listed: [6] | [19] | [20]
inactive: all other assays above

CCC1(c2ccccc2)C(=O)NC(=O)NC1=O
not listed: [6] | [18] | [19] | [20]
inactive: all other assays above

N#Cc1c(Cl)cccc1Cl
not listed: [6] | [19] | [20]
inactive: all other assays above

Cc1cc(C)nc(Nc2ccccc2)n1
not listed: [6] | [12] | [15] | [19]
inactive: all other assays above

Cc1cnc[nH]1
not listed: [6]
inactive: all other assays above

COP(N)(=S)Oc1ccccc1C(=O)OC(C)C (stereo unspecified)
not listed: [6]
inactive: all other assays above

O=C(N[C@H]1CN2CCC1CC2)c1cc2ccoc2cn1
not listed: [6] | [17]
inactive: all other assays above

Cc1ncc(CNC(=O)N(CCCl)N=O)c(N)n1
not listed: [15] | [18]
inactive: all other assays above

CCCCc1c(C)nc(NCC)[nH]c1=O
not listed: [6] | [19]
inactive: all other assays above

N#Cc1ccncc1
not listed: [6] | [15] | [17]
inactive: all other assays above

[Cl][Sn]([Cl])([Cl])[Cl]
not listed: [9] | [15] | [17] | [18]
inactive: all other assays above

Cc1nc(N)nc(N)n1
not listed: [6] | [20]
inactive: all other assays above

Cc1nnc2n1-c1sc(CCC(=O)N3CCOCC3)cc1C(c1ccccc1Cl)=NC2
not listed: [6]
inactive: all other assays above

O=C1c2ccccc2C(=O)c2ccccc21
not listed: [6] | [19] | [20]
inactive: all other assays above

C=C(C)[C@@H]1CC=C(C=O)CC1
not listed: [6] | [9] | [17] | [19] | [20]
inactive: all other assays above

CCOP(=S)(Oc1cnc(C(C)(C)C)nc1)OC(C)C (stereo unspecified)
not listed: [6] | [19]
inactive: all other assays above
